CSC inhib: blocks cancer stem cells | cancer stem cell-like cells viability, luminescence | inhibition, % at 7.5 µM | actives 1.1% (n = 300,000) | AID 2717; in the data active means inhibition above about 75%; tested in HMLE shEcad cells
NR3A LBD binder: modulates the human NR3A ligand-binding domain. NR3A LBD differential scanning fluorimetry, Tm shift; 0% = protein alone, 100% = glycine-bound protein. Tm shift relative to glycine control, % at 25 µM. actives 2.5% (n = 340,000). AID 1259313;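 active means melting temperature shift of at least 10% of the positive control shift, at one fixed dose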
Beta cell apopt: beta cell apoptosis inhibition. INS-1E cytokine-induced death, ATP luminescence, 48 h; percent of positive-control rescue, neutral wells zero. protection from apoptosis, % (concentration not given with the values). actives 0.8% (n = 300,000). AID 435005;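 active means Every replicate reaches about 75%, or at least half do and their mean reaches it too, limit read from the data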;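 further: 0% = cytokine-treated negative control wells and 100% = positive control rescue; higher means more ATP so stronger rescue from cytokine killing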
Mdm2 MdmX PPI: inhibitors of human Mdm2/MdmX interaction | actives 3% (n = 330,000) | SaOS-2 split-luciferase Mdm2/MdmX complementation, luminescence | inhibition, % at 8 µM | O15151+Q00987;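 active means inhibition of at least 50% at 8 µM in the primary screen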
MPTP block: inhibitors of mitochondrial permeability transition pore | isolated mouse mitochondria, Ca2+ swelling absorbance, 30 min | inhibition, % at 10 µM | actives 1.4% (n = 360,000) | AID 602449;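 active means inhibition of 50% or more, scaled per plate between neutral and stimulator controls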;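 further: 0% = DMSO wells given calcium and 100% = 1 mM EGTA wells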
SKKanGAS inh: SKKanGAS growth inhibition. S. pyogenes SKKanGAS, kanamycin growth, BacTiter-Glo, 6 h. inhibition, % at 7.5 µM. actives 1.3% (n = 300,000). AID 1662;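 active means mean replicate score, as percent of positive control median, at least 50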;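 further: strain carries kanamycin resistance gene driven by streptokinase promoter and grows in 40 µg/ml kanamycin; loss of luminescence reflects streptokinase promoter inhibition or plain growth inhibition; 0% = median of DMSO wells and 100% = positive control at its reference dose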
An asterisk follows results filed as active; ? = inconclusive; . = not tested or not shown. Sampled rows, rich in hits. Any-hit rate of the full collection: about 6.9%.

SMILES	CSC inhib	NR3A LBD binder	Beta cell apopt	Mdm2 MdmX PPI	MPTP block	SKKanGAS inh
Cc1cc(C)n(-c2nc(NCCCO)c3c4c(sc3n2)CCCC4)n1	20	-3	81*	20	-4	55*
COc1cc(NCCCC(C)N)c2ncccc2c1 (configuration not stated)	.	2	.	.	-5	3
CN(Cc1ccccc1C#N)S(=O)(=O)c1cccs1	-6	-5	.	-2	2	1
C[C@H](CO)N1C[C@H](C)[C@@H](CN(C)C(=O)Nc2ccccc2)Oc2c(NC(=O)Nc3ccccc3)cccc2C1=O	-7	-13	2	-14	-2	.
Cc1ccc(C)c(NC(=O)c2cc(-c3ccccc3)nn2-c2ccccc2)c1	89*	1	-3	16	2	-9
Cc1cc(C)c2c(n1)SCC(=O)N2CC(=O)Nc1ccccc1Cl	.	2	-1	2	-1	-4
C=CCNC(=O)c1ccccc1NC(=O)c1ccc(Cl)c(S(=O)(=O)Nc2ccccc2)c1	18	14*	33	3	4	36
CN1/C(=C\C(=S)NC(=O)c2ccc([N+](=O)[O-])cc2)C(C)(C)c2ccccc21	-6	1	103*	-3	2	4
NS(=O)(=O)c1ccc(CCNC(=O)COC(=O)/C=C/c2cc(Br)ccc2F)cc1	-11	-2	-4	30	0	.
CCn1c2ccccc2c2cc(NC(=O)COc3ccc(OC)cc3)ccc21	-2	-11	4	6	0	-2
COc1ccc(-n2nc3c(N4CCC(C(=O)NCCc5ccco5)CC4)nnc(C)c3c2C)cc1	-19	1	2	45	-2	6
COc1ccccc1CCNC(=O)C(=O)c1cn(CC(=O)N2CCOCC2)c2ccccc12	1	1	2	-5	-4	-6
O=c1c2cc(N3CCOCC3)ccc2[nH]c(=S)n1CCc1ccccc1	45	1	0	-19	-9	84*
COc1ccc(-n2cnc(N)c2C(=O)c2cccc([N+](=O)[O-])c2)cc1	1	0	-14	36	-2	-3
COc1ccc(N2CCN(CC(=O)c3ccc(Cl)cc3)CC2)cc1	-6	2	-2	-29	0	2
Cc1ccc(NC(=S)c2nc3ccccc3[nH]2)cc1	53	-7	54	-55	1	93*
CCCc1cc(-c2nc(N)ncc2-c2ccc3c(c2)OCCCO3)c(O)cc1OC	173*	-6	0	40	-2	17
CCCCCCCN1CCC(=O)N([C@H](CO)CC(C)C)CC1	7	-6	1	6	0	1
COc1cccc(CCN2C(=O)C(=O)N([C@@H](CNCc3ccccc3)Cc3ccccc3F)C[C@@H]2C(C)(C)C)c1	21	-9	-5	9	.	.
C=CCn1c(=O)[nH]c2cc(C(=O)N3CCN(c4cc(C)ccc4C)CC3)ccc2c1=O	-6	-1	3	29	3	9
CC(=O)c1cc2c(cc1NC(=O)c1ccc(C)cc1)OCCO2	-2	0	0	-4	1	-3
Cc1ccc2c(Cl)cc(Cl)c(OCC(=O)Nc3cccc(S(N)(=O)=O)c3)c2n1	1	11*	.	28	2	1
COC(=O)c1cc(S(=O)(=O)N2CCN(c3ccc([N+](=O)[O-])cc3)CC2)c[nH]1	9	207*	.	8	0	-12
CCN(CC)c1ccc(S(=O)(=O)N2CCOCC2)cc1NC(=O)CSC(=S)N1CCCC1	8	-1	1	4	0	-6
CCc1ccc2c(c1)NC(=O)C2(C)Cc1ccccc1Cl (configuration not stated)	.	.	.	.	-1	.
SMILES	CSC inhib	NR3A LBD binder	Beta cell apopt	Mdm2 MdmX PPI	MPTP block	SKKanGAS inh
Oc1c(/C=C/C=C/C=Nc2ccccc2)sc(=S)n1Cc1ccccc1	-6	10*	-1	-1	9	13
CCCCN(CCCC)S(=O)(=O)c1ccc(C(=O)Nc2nnc(CSC)o2)cc1	22	-8	23	33	-31	106*
O=C(Nc1ccc(NC(=O)c2ccc([N+](=O)[O-])o2)cc1Cl)c1ccco1	54	22*	0	35	0	8
NC(=S)N/N=C/c1ccc(C23CC4CC(CC(C4)C2)C3)cc1	113*	10*	77*	46	.	100*
Cc1cc(C)c2nc(NC(=O)[C@@H](NC(=O)c3cccc(S(=O)(=O)N4CCOCC4)c3)C(C)C)sc2c1	1	34*	6	16	5	36
COc1ccc(CN2CCNC(=O)C2CC(=O)N(C)Cc2ccon2)c(F)c1 (configuration not stated)	-2	2	.	18	0	4
COc1cnc(-c2ccccn2)nc1Oc1ccc(Cl)cc1	17	-3	8	17	-1	-7
COc1ccc(-c2cc3ccccc3oc2=O)cc1NC(=O)c1ccc([N+](=O)[O-])o1	.	-1	82*	6	1	20
CCC(=O)c1cc(Br)ccc1OCC(=O)N1CCN(S(=O)(=O)c2ccccc2)CC1	.	0	.	.	1	.
CC(C)N1CCc2c(sc(NC(=O)c3nc4ccccc4s3)c2C(N)=O)C1	-3	-4	4	14	-1	17
CCOC(=O)c1nnn(-c2nonc2-n2cccc2)c1CN1CCCCC1	-14	18*	-37	23	0	-4
NNc1nc2sc3c(c2c(=O)n1Cc1ccccc1)CCC3	17	0	-4	-6	4	12
CCOC(=O)/C(=C\c1ccccc1)C(=O)CCN1CCOCC1	.	3	.	.	0	.
O=C(O)CCCn1cc(NC(=O)c2sc3ccccc3c2Cl)cn1	.	0	.	1	-3	-3
COc1ccc(NC(=O)C2CCN(S(=O)(=O)c3ccc4c(c3)NC(=O)C(C)S4)CC2)cc1 (configuration not stated)	-6	-4	6	10	7	0
C/C(N)=C(/C#N)C(=O)CSc1nn(-c2ccc(Cl)cc2)c(=S)s1	64	13*	-4	-42	-1	11
CCc1cc2ccc(C)cc2nc1SCC(=O)c1ccc(NC(C)=O)cc1	87*	6	7	7	6	2
CCN(C(=O)COC(=O)c1ccc2c(c1)OCO2)c1ccc(F)cc1	-20	4	-4	16	0	.
CC(=O)NCCc1nc2cc(NS(=O)(=O)c3ccccc3)ccc2n1C	0	-2	5	-16	1	1
O=C(OCC(=O)N1CCN(c2ccccc2)CC1)C1CCCN1S(=O)(=O)c1ccc(Cl)cc1 (configuration not stated)	.	3	.	18	2	.
COc1cccc(-c2sc3ccc(OC)cc3c2C#CCC(C)O)c1 (configuration not stated)	113*	-1	-3	5	0	.
Cc1ccc(S(=O)(=O)CCC(=O)N(C)C2CCCCC2)cc1	-10	-1	1	4	-2	0
N#Cc1c(NC(=O)CSc2ncn[nH]2)sc2c1CCCC2	15	-1	-3	34	6	-8
CN(C)c1ccc(/C=N/NC(=O)c2ccc3c(c2)OCCO3)cc1	-1	21*	0	8	-1	?

High-throughput results deposited in PubChem by several laboratories.
